Measured values published in PubChem BioAssay (NCATS).
Where “and” joins values, the source holds several entries; their conditions need not be identical. Equal values may be shown once. Records with an inconclusive call do not appear. Calls of active or inactive are those of the source. Unless noted, the call rests on the fitted dose curve; in most records, active means well fitted curve in the direction sought with a large enough effect; inconclusive means small, poorly fitted or top-dose-only effect, or another doubt; inactive means no such curve, though single readings can be large; an effect the other way counts as inactive or inconclusive.

Columns and labels:
[1] = Cellular Toxicity (caspase-3) HepG2 (AID 654);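 further: cells exposed to compound for 16 hours before reading; 0% = DMSO alone and 100% = caspase signal from 100 µM tamoxifen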
Method in brief: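 HepG2 cells (1500/well) were treated 16 h at 37 °C in complete medium, then caspase 3/7 activity was read by Caspase-Glo luminescence. Data were normalized to DMSO and 100 uM tamoxifen; AC50 came from Hill-equation fits of qHTS concentration-response.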

[2] = Cellular Toxicity (caspase-3) SK-N-SH (AID 661);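 further: 0% = DMSO basal and 100% = 10 µM staurosporine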
Method in brief: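 Human SK-N-SH neuroblastoma cells, 1500/well, were exposed to compounds for 16 hours at 37 °C. Caspase-Glo 3/7 luminescence was normalized to DMSO (basal) and 10 uM staurosporine (100%), and AC50 came from a Hill fit.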

[3] = Cellular Toxicity (caspase-3) Hek293 (AID 664); conditions: HEK293 caspase-3 activation, DMSO = 0%, 100 µM tamoxifen = 100%; at 92.2 µM (top of the series);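 further: cells exposed to compound for 16 h at 37 °C before readout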
Method in brief: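 HEK293 cells in complete medium treated 16 h at 37 °C, then Caspase-Glo 3/7 luminescence read after 20 min at room temperature. Normalized to DMSO and 100 uM tamoxifen; AC50 from Hill fit of concentration-response.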

[4] = Cellular Toxicity (caspase-3) N2a (AID 665);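 further: compound exposure lasted 16 h at 37 °C before readout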
Method in brief: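 Mouse N2a neuroblastoma cells, 1500 per well, treated 16 h at 37 °C in complete medium; caspase-3/7 activity by Caspase-Glo luminescence after 1 h. Normalized to DMSO and 10 uM staurosporine; AC50 from Hill fits.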

[5] = Cellular Toxicity (caspase-3) NIH 3T3 (AID 666);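 further: 0% = DMSO basal and 100% = 100 µM tamoxifen stimulation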
Method in brief: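 Mouse NIH 3T3 fibroblasts (1000/well) treated 16 h at 37 C; caspase-3/7 activity measured by Caspase-Glo 3/7 luminescence after 20 min. Normalized to DMSO and 100 uM tamoxifen; AC50 from Hill fits.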

[6] = Cellular Toxicity (caspase-3) Renal Proximal Tubule (AID 667);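 further: cells exposed to compound for 16 hours at 37 °C before detection; 0% = DMSO basal and 100% = 10 µM staurosporine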
Method in brief: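 Caspase-Glo 3/7 read-out, rat primary kidney proximal tubule cells. Compound exposure 16 h, 37 °C; detection after 1 h at RT. Activity scaled to DMSO and 10 uM staurosporine.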

[7] = MultiTox-Fluor Cytotoxicity Assay - LYMP1-003 - Dead Cells (AID 961);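 further: 0% = DMSO and 100% = tetraoctylammonium bromide; nearly all actives have a fitted effect of over 70% in size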
Method in brief: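 Human lymphoblastoid LYMP1-003 cells (2500/well) were treated with compounds for 16 hr at 37 C in complete medium. Dead-cell protease release was read by bis-AAF-R110 fluorescence (Ex/Em 485/520). AC50 came from Hill fits, normalized to DMSO and 15 uM tetraoctylammonium bromide.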

[8] = Cell Viability - LYMP2-003 (AID 965);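 further: cells exposed to compounds for 24 h before reading; 0% = DMSO only and full effect = 92 µM tetraoctylammonium bromide; nearly all actives have a fitted effect of over 50% in size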
Method in brief: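 qHTS, human lymphoblastoid line, 2500 cells/well, complete medium. 24 h drug, 37 C. ATP-based luminescent readout; Hill-fit AC50.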

[9] = Cell Viability - LYMP2-009 (AID 968);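 further: 0% = DMSO alone and the full-kill end = tetraoctylammonium bromide at 92 µM; nearly all actives have a fitted effect of over 55% in size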
[10] = Cell Viability - LYMP2-013 (AID 970);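 further: 0% = DMSO only and full inhibition = tetraoctylammonium bromide control; nearly all actives have a fitted effect of over 55% in size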
Method in brief: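 Human lymphoblastoid LYMP2-013 cells, 2500/well, treated 24 h at 37 C in complete medium; viability as intracellular ATP by CellTiter-Glo luminescence after 30 min. AC50 from Hill fits of qHTS concentration-response.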

[11] = Cell Viability - LYMP2-025 (AID 976);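 further: plate controls were DMSO only for no effect and tetraoctylammonium bromide control for full effect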
Method in brief: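 Human lymphoblastoid LYMP2-025 cells, 2500/well, exposed 24 h at 37 C in complete medium in 1536-well qHTS. Viability as cellular ATP by CellTiter-Glo luminescence; AC50 from Hill fits of concentration-response data.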

[12] = Cell Viability - LYMP2-006 (AID 978);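 further: cells exposed to compound for 24 hours; on the % scale 0 is the no-effect control and ±100 the full control effect; nearly all actives have a fitted effect of over 60% in size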
Method in brief: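 In this cytotoxicity screen, the human lymphoblastoid line grew in complete medium with test compounds for 24 hr at 37 C. Cellular ATP served as the viability signal.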

[13] = Cell Viability - LYMP2-007 (AID 979);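 further: cells exposed to compound for 24 h before reading; 0% = DMSO only and the negative end = 92 µM tetraoctylammonium bromide; nearly all actives have a fitted effect of over 60% in size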
Method in brief: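 Human lymphoblastoid LYMP2-007 cells (2500/well) preincubated 5 h at 37 C, then treated 24 h at 37 C in complete medium. Viability by CellTiter-Glo ATP luminescence after 30 min at room temperature; AC50 from Hill fits.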

[14] = Cell Viability - LYMP2-008 (AID 980); further: on the % scale 0 is the no-effect control and ±100 the full control effect; nearly all actives have a fitted effect of over 60% in size
Method in brief: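 LYMP2-008 lymphoblastoid cells (2500/well) plated 5 h, then treated 24 h at 37 C in complete medium. Viability read as intracellular ATP by CellTiter-Glo luminescence after 30 min at room temperature; AC50 from Hill fits.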

[15] = Cell Viability - LYMP1-002 - Assay at 24 hr (AID 993); further: on the % scale 0 is the no-effect control and ±100 the full control effect
Method in brief: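 Human lymphoblastoid LYMP1-002 cells (2500/well) treated 24 h at 37 °C; viability as intracellular ATP by CellTiter-Glo luminescence. Tetraoctylammonium bromide as positive control; AC50 from Hill-equation fits of qHTS concentration-response.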

[16] = qHTS Assay for Identification of Small Molecule Inducers of Hypoxia Response (AID 2120; active means well fitted curve in the direction sought with a large enough effect in the signal ratio, with a control signal flat, not every such curve was filed as active; the % refers to the signal ratio; further: 0% is about no effect)
Method in brief: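 HRE-bla ME-180 cells in Opti-MEM with 0.5% dialyzed FBS, pre-plated 4-5 h, then compound titration for 17 h at 37 degrees Celsius. CCF4 loaded 2.5 h at room temperature; 460/530 nm ratio gave %Activity and AC50 for induction.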

[17] = biological target: Peroxisome proliferator-activated receptor alpha (Homo sapiens) (UniProt Q07869); test: qHTS assay for small molecule agonists of the peroxisome proliferator-activated receptor alpha (PPARalpha) signaling pathway (AID 651778); conditions: PathHunter PPARalpha complementation, chemiluminescence, 6 h; hits give high values; further: % of control where 0% means no effect
Sequence of Peroxisome proliferator-activated receptor alpha (Homo sapiens) (Q07869 whole entry, looked up): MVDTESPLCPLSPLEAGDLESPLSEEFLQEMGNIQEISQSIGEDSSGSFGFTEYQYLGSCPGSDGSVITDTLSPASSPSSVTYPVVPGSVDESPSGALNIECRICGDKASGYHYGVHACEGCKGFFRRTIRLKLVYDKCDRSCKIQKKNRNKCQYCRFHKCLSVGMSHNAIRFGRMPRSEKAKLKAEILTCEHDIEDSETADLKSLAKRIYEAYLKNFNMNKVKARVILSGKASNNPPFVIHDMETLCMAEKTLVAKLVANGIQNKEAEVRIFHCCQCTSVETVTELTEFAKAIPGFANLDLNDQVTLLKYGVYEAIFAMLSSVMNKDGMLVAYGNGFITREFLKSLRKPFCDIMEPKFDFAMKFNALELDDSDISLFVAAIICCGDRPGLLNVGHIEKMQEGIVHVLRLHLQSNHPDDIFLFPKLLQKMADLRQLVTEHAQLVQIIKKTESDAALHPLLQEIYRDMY
Method in brief: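 Chemiluminescence from complemented enzyme reported PPARalpha activation in cells after 6 hr of compound treatment at 37 C. The detection reagent was incubated for 60 min at room temperature, and compounds were scored as agonists.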

[18] = qHTS assay for small molecule agonists of the antioxidant response element (ARE) signaling pathway measured by Nrf2-dependant transcriptional activity - cell viability counter screen (AID 720653; active means well fitted curve in the direction sought with a large enough effect in the repeat runs; an effect the other way counts as inactive or inconclusive; further: on the % scale 0 is the no-effect control and ±100 the full control effect); conditions: ARE-bla HepG2 viability, CellTiter-Glo ATP luminescence, 16 h; hits give low values
Method in brief: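 Cytotoxicity counter screen: intracellular ATP quantified by CellTiter-Glo luminescence in the same ARE-bla HepG2 plates, after 16 h compound exposure and a 2 h beta-lactamase substrate step.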

[19] = qHTS assay for cell viability of HEK293 cells (AID 743288); conditions: ATP luminescence (CellTiter-Glo), 18 h, hits give low values; further: on the % scale 0 is the no-effect control and ±100 the full control effect; nearly all actives have a fitted effect of over 50% in size
Method in brief: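 Luminescent ATP quantitation served as the viability read-out. Cells (parental HEK293, 2,000/well) received compounds after at least 5 h at 37 C and were exposed for 18 h before a 30 min room-temperature reagent step.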

[20] = qHTS assay for cell viability of the p53RE-bla HCT-116 cell line (AID 743292); further: on the % scale 0 is the no-effect control and ±100 the full control effect; nearly all actives have a fitted effect of over 55% in size
Method in brief: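 Quantitative high-throughput format: compounds in DMSO were pinned onto p53RE-bla HCT-116 cells (4,000/well) and incubated 16 h at 37 C. Total intracellular ATP, read by CellTiter-Glo luminescence, reflects viable cell number.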

ClCC(Br)CBr (stereo not given)
inactive: outcome [1] | Potency [2] | caspase-3 activation [3] 0.439% | outcome [4] | Potency [5] | outcome [6] | Potency [7] | Potency [8] | Potency [9] | Potency [10] | Potency [11] | Potency [12] | Potency [13] | Potency [14] | Potency [15] | Potency [16] | max response [17] -1.61% | max response [18] 3.72% | max response [19] -7.97% | Potency [20]

S=c1[nH]c2ccccc2[nH]1
inactive: outcome [1] | Potency [2] | caspase-3 activation [3] 0.513% | outcome [4] | Potency [5] | outcome [6] | Potency [7] | Potency [8] | Potency [9] | Potency [10] | Potency [11] | Potency [12] | Potency [13] | Potency [14] | Potency [15] | Potency [16] | max response [17] -5.62% | max response [18] 2.67% | max response [19] 7.64% | Potency [20]

Clc1ccccc1
inactive: outcome [1] | Potency [2] | caspase-3 activation [3] 0.224% | outcome [4] | Potency [5] | outcome [6] | Potency [7] | Potency [8] | Potency [9] | Potency [10] | Potency [11] | Potency [12] | Potency [13] | Potency [14] | Potency [15] | Potency [16] | max response [17] -0.13% | max response [18] -18.9% | max response [19] 10.9% | Potency [20]

CC12CC1(C)C(=O)N(c1cc(Cl)cc(Cl)c1)C2=O (stereo not given)
inactive: outcome [1] | Potency [2] | caspase-3 activation [3] 1.47% | outcome [4] | Potency [5] | outcome [6] | Potency [7] | Potency [8] | Potency [9] | Potency [10] | Potency [11] | Potency [12] | Potency [13] | Potency [14] | Potency [15] | Potency [16] | max response [17] -1.35% and -2.97% | max response [18] -1.37% and -4.13% | max response [19] 5.03% and -17.6% | Potency [20]

OCC(Cl)CCl (stereo not given)
inactive: outcome [1] | Potency [2] | caspase-3 activation [3] 1.15% | outcome [4] | Potency [5] | outcome [6] | Potency [7] | Potency [8] | Potency [9] | Potency [10] | Potency [11] | Potency [12] | Potency [13] | Potency [14] | Potency [15] | Potency [16] | max response [17] 0.308% | max response [18] -10.2% | max response [19] -6.78% | Potency [20]

CC(C)OS(C)(=O)=O
inactive: outcome [1] | Potency [2] | caspase-3 activation [3] -0.589% | outcome [4] | Potency [5] | outcome [6] | Potency [7] | Potency [8] | Potency [9] | Potency [10] | Potency [11] | Potency [12] | Potency [13] | Potency [14] | Potency [15] | Potency [16] | max response [17] -9.26% | max response [18] -6.13% | max response [19] -1.94% | Potency [20]

Cl/C=C\Cl
inactive: outcome [1] | Potency [2] | caspase-3 activation [3] 0.708% | outcome [4] | Potency [5] | outcome [6] | Potency [7] | Potency [8] | Potency [9] | Potency [10] | Potency [11] | Potency [12] | Potency [13] | Potency [14] | Potency [15] | Potency [16] | max response [17] -0.887% | max response [18] -3.68% | max response [19] -1.83% | Potency [20]

CCCN(CCC)c1c([N+](=O)[O-])cc(C(F)(F)F)cc1[N+](=O)[O-]
inactive: outcome [1] | Potency [2] | caspase-3 activation [3] 3.06% | outcome [4] | Potency [5] | outcome [6] | Potency [7] | Potency [8] | Potency [9] | Potency [10] | Potency [11] | Potency [12] | Potency [13] | Potency [14] | Potency [15] | Potency [16] | max response [17] 2.49% and -0.599% | max response [18] -5.66% and -9.4% | max response [19] 12.8% and -6.09% | Potency [20]

C=CCCC#N
inactive: outcome [1] | Potency [2] | caspase-3 activation [3] -0.209% | outcome [4] | Potency [5] | outcome [6] | Potency [7] | Potency [8] | Potency [9] | Potency [10] | Potency [11] | Potency [12] | Potency [13] | Potency [14] | Potency [15] | Potency [16] | max response [17] -3.78% | max response [18] -16.2% | max response [19] -20.1% | Potency [20]

ClC(Cl)(Cl)C(Cl)(Cl)Cl
inactive: outcome [1] | Potency [2] | caspase-3 activation [3] -1.3% | outcome [4] | Potency [5] | outcome [6] | Potency [7] | Potency [8] | Potency [9] | Potency [10] | Potency [11] | Potency [12] | Potency [13] | Potency [14] | Potency [15] | Potency [16] | max response [17] -2.99% | max response [18] -0.289% | max response [19] 3.22% | Potency [20]

Cc1ccc(N)c(C)c1
inactive: outcome [1] | Potency [2] | caspase-3 activation [3] 1.54% | outcome [4] | Potency [5] | outcome [6] | Potency [7] | Potency [8] | Potency [9] | Potency [10] | Potency [11] | Potency [12] | Potency [13] | Potency [14] | Potency [15] | Potency [16] | max response [17] -4.17% | max response [18] -6.08% | max response [19] 1.36% | Potency [20]

COc1cc(-c2ccc(N)c(OC)c2)ccc1N
inactive: outcome [1] | Potency [2] | caspase-3 activation [3] -1.4% | outcome [4] | Potency [5] | outcome [6] | Potency [7] | Potency [8] | Potency [9] | Potency [10] | Potency [11] | Potency [12] | Potency [13] | Potency [14] | Potency [15] | Potency [16] | max response [17] -3.45% and -1.48% and -1.31% | max response [18] 19% and 0.28% and -8.23% | max response [19] 15.2% and -15% and -5% | Potency [20]
